This is a sample that favours compounds with a hit; in the whole collection about 12% have one here.
Sm TGR inh = blocks Schistosoma mansoni thioredoxin glutathione reductase; 360,000 compounds, 3% hits; purified TGR, DTNB reduction, TNB absorbance 405 nm; Potency, µM (series often up to 114 µM), inactives show at the highest dose activity change, negative = inhibition, hits mostly inhibitors; AID 485364; note: % is set by controls: 0 for no effect and ±100 for the full control effect; nearly all actives have a fitted effect of over 60% in size
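First, TGR (20 nM dispensed) and NADPH were mixed with compound. Second, a 15 min room-temperature incubation followed. Third, further NADPH and then DTNB were added to start the reaction. Finally, TNB absorbance was monitored kinetically.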
Pf growth 48h = inhibits P. falciparum growth in the first generation, 48 h. P. falciparum luciferase growth in erythrocytes, 48 h. Potency, µM (highest dose often 28.7 µM), inactives show at the top dose activity change, negative = inhibition, most hits filed as inhibitors. 310,000 compounds, 5.9% hits. AID 504832; note: % is set by controls: 0 for no effect and ±100 for the full control effect
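In quantitative HTS format, infected erythrocytes bearing luciferase-reporter parasites were treated for a single generation at 37 C. Luminescence after adding detection reagent served as the growth measure.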
Pf growth 96h = P. falciparum growth inhibition at 96 hour, primary screen for plastid delayed-death inhibitors; AID 504834; Potency, µM (series often up to 28.7 µM), for the others: at the highest dose activity change, negative = inhibition, actives largely listed as inhibitors; 320,000 compounds, 6.9% hits; P. falciparum luciferase reporter growth, 96 h; note: % is set by controls: 0 for no effect and ±100 for the full control effect
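P. falciparum expressing integrated firefly luciferase grown in erythrocytes (2% hematocrit, 0.05% parasitemia final) with compounds for 96 hours at 37 C, 5% CO2. Growth inhibition read as loss of luminescence after adding luciferase detection reagent.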
AmpC inh no detg = inhibitors of E. coli AmpC beta-lactamase without detergent; 330,000 compounds, 0.52% hits; Potency, µM (doses to about 57.1 µM), without a hit: top-dose activity change, negative = inhibition, usual class: inhibitors; P00811; AmpC nitrocefin hydrolysis, absorbance 480 nm, 0.0001% Triton;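 note: plate controls were no compound for no effect and no enzyme for full effect; nearly all actives have a fitted effect of over 20% in size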
Target sequence (P00811 whole entry, looked up): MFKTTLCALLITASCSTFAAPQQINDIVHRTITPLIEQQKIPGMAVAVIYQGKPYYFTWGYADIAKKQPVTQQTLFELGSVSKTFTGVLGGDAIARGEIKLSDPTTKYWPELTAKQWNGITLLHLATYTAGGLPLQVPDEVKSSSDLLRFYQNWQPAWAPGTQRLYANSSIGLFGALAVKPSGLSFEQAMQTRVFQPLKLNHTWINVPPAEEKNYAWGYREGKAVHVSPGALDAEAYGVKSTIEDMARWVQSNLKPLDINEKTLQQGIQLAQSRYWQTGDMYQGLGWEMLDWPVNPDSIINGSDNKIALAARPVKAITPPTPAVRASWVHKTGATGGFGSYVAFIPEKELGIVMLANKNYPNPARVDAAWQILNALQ
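AmpC (5.3 nM in the dispensed reagent) in 20 mM phosphate pH 7.0 with 0.01% (detergent screen) or 0.0001% Triton X-100 was preincubated with compounds for 15 min at room temperature. Nitrocefin was then added from an 800 uM solution, and hydrolysis was followed at 480 nm.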
AmpC inh detg = inhibitors of E. coli AmpC beta-lactamase with detergent; 370,000 compounds, 0.041% hits; P00811; AID 485294; Potency, µM (highest dose often 114 µM), for the others: at the top dose activity change, negative = inhibition, usual class: inhibitors; AmpC hydrolysis of nitrocefin, absorbance 480 nm, 0.01% Triton;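 note: 0% = no-compound wells and -100% = no-enzyme wells; nearly all actives have a fitted effect of over 25% in size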
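20 mM phosphate pH 7.0 + 0.01% (detergent screen) or 0.0001% Triton X-100; 5.3 nM AmpC reagent; cpd preinc 15 min RT; nitrocefin (800 uM stock) to start; A480 q20 s × 4 min; Activity was normalised to no-enzyme and no-compound control wells.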
SARS PLpro yeast = inhibitors of SARS-CoV papain-like protease in yeast | S. cerevisiae expressing SARS-CoV PLpro, growth rescue | Potency, µM (highest dose often 32.9 µM), for the others: top-dose activity, positive = growth rescue, most hits filed as activators | 330,000 compounds, 0.19% hits | AID 485353; calls by dose curve; note: 0% is about no effect; nearly all actives have a fitted effect of over 55% in size
Active calls of the source: *. Unless noted, calls come from the whole dose curve; as a rule, active = well fitted curve in the direction sought with a large enough effect; inconclusive = small, poorly fitted or top-dose-only effect, or another doubt; inactive = no such curve, though single readings can be large; an effect the other way counts as inactive or inconclusive. Potency is the fitted concentration of half-maximal effect.

Results for CCOC(=O)c1c(C)oc2c1c(CN1CCN(C(=O)OCC)CC1)c(O)c1ccccc12 ?
Sm TGR inh: 0.56µM*; Pf growth 48h: 115%; Pf growth 96h: -31%; AmpC inh no detg: 0%; AmpC inh detg: -6%; SARS PLpro yeast: -2%

How did CCOC(=O)c1c(C)oc2c1c(C(c1ccncc1)N1CCOCC1)c(O)c1ccccc12 (stereo unspecified) do in these assays?
Sm TGR inh: 1.3µM*; Pf growth 48h: inconclusive; Pf growth 96h: -1%; AmpC inh no detg: 242%; AmpC inh detg: -5%; SARS PLpro yeast: -37%

What do the screens show for `Cc1c(Cn2ccnc2)c2ccccc2n1CCC(=O)O`?
Pf growth 48h: -11%; Pf growth 96h: inconclusive

What do the screens show for `COc1ccc(NC(=O)C2=C(C)Nc3nc(CCCO)nn3C2c2ccc(O)cc2)cc1` (stereo unspecified)?
Sm TGR inh: 2%; AmpC inh detg: 2%

Results for COc1ccc(NC(=O)C2CC(=O)n3cnnc3S2)cc1 (stereo unspecified) ?
Sm TGR inh: 0.28µM*; Pf growth 48h: -5%; AmpC inh no detg: 8%; AmpC inh detg: -2%; SARS PLpro yeast: -41%

How did CC1=C[C@@H]2c3cccc4[nH]cc(c34)C[C@H]2N(C)C1 do in these assays?
Sm TGR inh: 2.2µM*; Pf growth 96h: inconclusive; AmpC inh no detg: -17%; AmpC inh detg: inconclusive; SARS PLpro yeast: -4%

Results for COc1ccc2c(c1)[nH]c1c(=O)n(/N=C/c3ccc(OC)c(CN4CCCC4)c3)cnc12 ?
Sm TGR inh: -7%; Pf growth 48h: 4.1µM*; Pf growth 96h: inconclusive; AmpC inh no detg: 69%; AmpC inh detg: 2%; SARS PLpro yeast: -1%

What do the screens show for `COc1ccccc1C(=O)Nc1ccnn1C1CCN(C)CC1`?
Sm TGR inh: 4%; Pf growth 48h: 10%; Pf growth 96h: 21%; AmpC inh no detg: -19%; AmpC inh detg: -4%; SARS PLpro yeast: 3%

Results for CCOc1ccc(OCCC(=O)N(CC)CC(=O)Nc2ccccc2C(F)(F)F)cc1 ?
Sm TGR inh: -1%; Pf growth 48h: 5%; Pf growth 96h: 8%; AmpC inh no detg: 50%; AmpC inh detg: inconclusive; SARS PLpro yeast: -8%

How did COc1ccc(OC)c(NC(=O)CCCc2nnc3n(C(C)C)c(=O)c4sccc4n23)c1 do in these assays?
Sm TGR inh: -2%; AmpC inh detg: 10%

What do the screens show for `COc1ccc(NC(=O)c2c(NC(=O)CNCC(C)C)sc3c2CCC3)c(OC)c1`?
Pf growth 48h: 9.3µM*; Pf growth 96h: -4%; AmpC inh no detg: -15%; AmpC inh detg: 0%; SARS PLpro yeast: -1%

What do the screens show for `Cc1c(C(=O)Nc2cccc(C#N)c2)sc2nc3n(c(=O)c12)CCCCC3`?
Sm TGR inh: 5.6µM*; AmpC inh detg: 6%

What do the screens show for `CC1CCc2nn(CC(=O)NCc3ccc(F)cc3)cc2C1` (stereo unspecified)?
Sm TGR inh: 0%; Pf growth 48h: -2%; Pf growth 96h: 9.3µM*; AmpC inh no detg: inconclusive; AmpC inh detg: inconclusive; SARS PLpro yeast: 3%

How did COc1ccc(C(C(=O)NC2CCCCC2)N(C(=O)c2ccccn2)c2cccnc2)c(OC)c1 (stereo unspecified) do in these assays?
Sm TGR inh: 0%; Pf growth 48h: -6%; Pf growth 96h: inconclusive; AmpC inh no detg: 45%; AmpC inh detg: -8%; SARS PLpro yeast: 0%
